Measurements published in the supplement of paper PMC10849652.
Of roughly 7,900 targets only a part is listed; those with a hit were picked by preference. About 0.6% of all pairs of compound and target were hits. A number with no mark means an inactive call.

Legend:
Test in all cases: log2 fold change, soluble protein after heating vs DMSO (PISA); higher = thermal stabilisation; K562 cells, 10 uM, 30 min; active = over 0.2 and 3.5 SD of the protein, either way, in both replicates (recomputed)
[1] = compound: C#Cc1cccc(Nc2ncnc3cc(OCCOC)c(OCCOC)cc23)c1 [erlotinib]
Method in brief: (§1)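 K562 cells at 2×10^6 cells/mL were treated for 30 min with 10 μM compound, and aliquots were heated for 3 min over 48°C-58°C before pooling. Extraction used PBS with 0.5% NP-40 at 4°C, and soluble protein was the supernatant after 21,000xg for 90 min, measured by TMTpro 16plex LC-MS/MS with channel sums equalised. Thermal stability values, relative to control samples and from duplicates, are log2 fold changes.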

[2] = compound: C/C(=N\NC(=O)C1=CC(=CC=C1)S(=O)(=O)N2CCOCC2)/C3=C(C=CC(=C3)Cl)O
Method in brief: as §1

[3] = compound: C1=CC(=C(C=C1Cl)C2=NC3=NC=CN=C3C(=N2)NC4=CC=NC=C4)F
Method in brief: as §1

[4] = compound: C1=CC(=CC=C1C2=NC3=C(N2)C=C(C=C3)C(=O)N)OC4=CC=C(C=C4)Cl
Method in brief: as §1

[5] = compound: C1=CC2=C(C=CC(=C2)/C=C\3/C(=O)NC(=NCC4=CC=CS4)S3)N=C1
Method in brief: as §1

[6] = compound: C1=CC2=NC=CN=C2C=C1/C=C/3\C(=O)NC(=O)S3
Method in brief: as §1

[7] = compound: C1=CC=C(C=C1)C2=NC(=C(N2)C3=CC=NC=C3)C4=CC(=C(C=C4)Cl)O
Method in brief: as §1

[8] = compound: C1=CC=C2C(=C1)C3=NNC4=CC=CC(=C43)C2=O
Method in brief: as §1

[9] = compound: C1CCN(C1)C(=O)NC2=CC=CC(=C2)NC3=NC=C(C(=N3)NCCC4=CN=CN4)Br
Method in brief: as §1

[10] = compound: C1CN(CCC1(CC2=CC=C(C=C2)Cl)N)C3=NC=NC4=C3C=CN4
Method in brief: as §1

[11] = compound: C1COCCN1CCN2C3=CC=CC=C3N=C2NC(=O)C4=CC(=CC=C4)[N+](=O)[O-] [IRAK-1-4 Inhibitor I]
Method in brief: as §1

[12] = compound: C=CC(=O)N1CCC[C@@H](n2nc(-c3ccc(Oc4ccccc4)cc3)c3c(N)ncnc32)C1 [ibrutinib]
Method in brief: as §1

[13] = compound: CC(=O)c1cnc2ccc(-c3cc(Cl)c(O)c(Cl)c3)nc2c1N[C@H]1CC[C@H](CN(C)C)CC1
Method in brief: as §1

[14] = compound: CC(C)(C)Cn1c(N)nc2ccc(-c3[nH]c(C(C)(C)C)nc3-c3ccc(F)cc3)nc21 [ralimetinib]
Method in brief: as §1

[15] = compound: CC(C)(O)CC(=O)NCCn1ccc2ncnc(Nc3ccc(Oc4cccc(C(F)(F)F)c4)c(Cl)c3)c21
Method in brief: as §1

[16] = compound: CC(C)C1=C2N=C(C=C(N2N=C1)NCC3=CC=CC=C3)NCCCCCCN
Method in brief: as §1

[17] = compound: CC(C)C[C@@H](C=O)NC(=O)[C@H](CC(C)C)NC(=O)[C@H](CC(C)C)NC(=O)OCc1ccccc1
Method in brief: as §1

[18] = compound: CC(C)N(C[C@H]1O[C@@H](n2cnc3c(N)ncnc32)[C@H](O)[C@@H]1O)[C@H]1C[C@@H](CCc2nc3cc(C(C)(C)C)ccc3[nH]2)C1 [pinometostat]
Method in brief: as §1

[19] = compound: CC1=C(C(CC(=O)N1)C2=CC=C(C=C2)C(F)(F)F)C(=O)NC3=C(C=C4C(=C3)C=NN4)F
Method in brief: as §1

[20] = compound: CC1=C(C2=C(C=C1)C(=O)C3=CC=CC=C3N2CCCN)C
Method in brief: as §1

Sequence of UniProt O14776 (O14776 whole entry, looked up): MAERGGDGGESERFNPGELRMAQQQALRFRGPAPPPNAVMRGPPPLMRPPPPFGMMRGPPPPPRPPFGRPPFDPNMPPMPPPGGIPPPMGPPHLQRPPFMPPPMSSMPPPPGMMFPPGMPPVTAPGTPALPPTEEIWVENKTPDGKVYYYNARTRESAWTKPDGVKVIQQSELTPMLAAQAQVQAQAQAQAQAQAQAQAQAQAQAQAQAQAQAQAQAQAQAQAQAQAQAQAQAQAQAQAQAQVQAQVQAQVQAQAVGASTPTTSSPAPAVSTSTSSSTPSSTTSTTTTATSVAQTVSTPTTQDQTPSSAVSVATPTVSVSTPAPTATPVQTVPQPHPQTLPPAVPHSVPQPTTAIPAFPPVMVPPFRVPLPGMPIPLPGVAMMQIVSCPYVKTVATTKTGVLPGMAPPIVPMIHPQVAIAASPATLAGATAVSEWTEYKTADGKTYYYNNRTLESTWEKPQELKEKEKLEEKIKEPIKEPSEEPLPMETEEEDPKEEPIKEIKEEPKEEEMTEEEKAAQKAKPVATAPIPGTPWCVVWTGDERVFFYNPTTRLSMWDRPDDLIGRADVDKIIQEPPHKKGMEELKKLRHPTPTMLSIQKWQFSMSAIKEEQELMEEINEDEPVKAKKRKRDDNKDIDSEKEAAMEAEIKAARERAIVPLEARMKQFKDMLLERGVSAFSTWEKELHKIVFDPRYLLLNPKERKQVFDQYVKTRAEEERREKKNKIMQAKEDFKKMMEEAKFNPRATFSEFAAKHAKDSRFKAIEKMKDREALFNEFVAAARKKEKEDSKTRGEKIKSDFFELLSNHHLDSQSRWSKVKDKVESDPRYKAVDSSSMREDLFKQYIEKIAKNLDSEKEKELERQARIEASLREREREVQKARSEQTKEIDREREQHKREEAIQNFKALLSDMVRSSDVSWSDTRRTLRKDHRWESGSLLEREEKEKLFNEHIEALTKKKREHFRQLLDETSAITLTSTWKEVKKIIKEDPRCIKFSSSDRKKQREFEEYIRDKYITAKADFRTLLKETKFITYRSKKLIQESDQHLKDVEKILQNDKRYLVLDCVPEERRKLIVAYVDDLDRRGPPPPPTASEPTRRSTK
Sequence of UniProt Q15526 (Q15526 whole entry, looked up): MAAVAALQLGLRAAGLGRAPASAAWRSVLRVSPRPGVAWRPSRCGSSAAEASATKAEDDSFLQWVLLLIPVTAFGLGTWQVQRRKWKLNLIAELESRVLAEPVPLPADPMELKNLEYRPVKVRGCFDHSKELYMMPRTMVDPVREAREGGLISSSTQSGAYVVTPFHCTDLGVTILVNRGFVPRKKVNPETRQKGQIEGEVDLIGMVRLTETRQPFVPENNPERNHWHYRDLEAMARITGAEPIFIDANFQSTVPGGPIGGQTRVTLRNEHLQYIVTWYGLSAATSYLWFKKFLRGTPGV
Sequence of UniProt O95149 (O95149 whole entry, looked up): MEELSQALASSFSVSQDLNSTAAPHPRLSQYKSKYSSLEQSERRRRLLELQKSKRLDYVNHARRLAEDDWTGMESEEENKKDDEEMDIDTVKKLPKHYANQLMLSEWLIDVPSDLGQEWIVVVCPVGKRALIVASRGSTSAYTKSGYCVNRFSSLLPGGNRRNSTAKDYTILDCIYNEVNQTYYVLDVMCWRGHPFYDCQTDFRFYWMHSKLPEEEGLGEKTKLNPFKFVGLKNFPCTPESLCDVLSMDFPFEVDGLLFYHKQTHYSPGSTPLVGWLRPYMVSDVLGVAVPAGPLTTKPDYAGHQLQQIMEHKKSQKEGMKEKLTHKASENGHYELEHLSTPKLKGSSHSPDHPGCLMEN
Sequence of UniProt Q96CW6 (Q96CW6 whole entry, looked up): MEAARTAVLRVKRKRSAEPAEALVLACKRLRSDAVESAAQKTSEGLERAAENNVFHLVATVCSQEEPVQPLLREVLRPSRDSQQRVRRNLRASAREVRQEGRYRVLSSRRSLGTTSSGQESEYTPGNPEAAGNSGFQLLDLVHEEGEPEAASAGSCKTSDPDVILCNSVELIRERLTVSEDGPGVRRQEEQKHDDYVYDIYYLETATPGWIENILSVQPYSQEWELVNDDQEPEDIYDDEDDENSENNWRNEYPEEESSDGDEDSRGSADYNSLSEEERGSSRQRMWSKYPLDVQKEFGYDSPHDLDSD
Sequence of UniProt Q9BW92 (Q9BW92 whole entry, looked up): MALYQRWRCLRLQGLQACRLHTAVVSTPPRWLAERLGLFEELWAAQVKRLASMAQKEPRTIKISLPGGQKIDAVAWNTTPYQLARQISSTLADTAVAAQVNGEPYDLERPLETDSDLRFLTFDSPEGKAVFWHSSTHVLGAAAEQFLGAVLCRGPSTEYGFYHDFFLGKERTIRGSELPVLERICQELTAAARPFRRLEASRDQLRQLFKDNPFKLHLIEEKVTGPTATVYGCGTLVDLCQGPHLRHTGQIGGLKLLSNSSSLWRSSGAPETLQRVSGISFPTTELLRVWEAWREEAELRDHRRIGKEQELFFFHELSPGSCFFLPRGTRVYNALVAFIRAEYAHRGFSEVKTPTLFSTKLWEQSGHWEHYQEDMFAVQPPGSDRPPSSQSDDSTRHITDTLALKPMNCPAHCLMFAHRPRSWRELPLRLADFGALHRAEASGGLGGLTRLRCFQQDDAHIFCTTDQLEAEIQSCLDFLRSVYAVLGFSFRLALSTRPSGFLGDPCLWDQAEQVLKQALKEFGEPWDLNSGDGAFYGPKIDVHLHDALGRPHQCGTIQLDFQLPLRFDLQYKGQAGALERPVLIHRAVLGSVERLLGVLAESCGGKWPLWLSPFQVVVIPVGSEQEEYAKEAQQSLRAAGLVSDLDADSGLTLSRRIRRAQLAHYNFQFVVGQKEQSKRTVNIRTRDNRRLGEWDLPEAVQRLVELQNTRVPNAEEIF
Sequence of UniProt Q92581 (Q92581 whole entry, looked up): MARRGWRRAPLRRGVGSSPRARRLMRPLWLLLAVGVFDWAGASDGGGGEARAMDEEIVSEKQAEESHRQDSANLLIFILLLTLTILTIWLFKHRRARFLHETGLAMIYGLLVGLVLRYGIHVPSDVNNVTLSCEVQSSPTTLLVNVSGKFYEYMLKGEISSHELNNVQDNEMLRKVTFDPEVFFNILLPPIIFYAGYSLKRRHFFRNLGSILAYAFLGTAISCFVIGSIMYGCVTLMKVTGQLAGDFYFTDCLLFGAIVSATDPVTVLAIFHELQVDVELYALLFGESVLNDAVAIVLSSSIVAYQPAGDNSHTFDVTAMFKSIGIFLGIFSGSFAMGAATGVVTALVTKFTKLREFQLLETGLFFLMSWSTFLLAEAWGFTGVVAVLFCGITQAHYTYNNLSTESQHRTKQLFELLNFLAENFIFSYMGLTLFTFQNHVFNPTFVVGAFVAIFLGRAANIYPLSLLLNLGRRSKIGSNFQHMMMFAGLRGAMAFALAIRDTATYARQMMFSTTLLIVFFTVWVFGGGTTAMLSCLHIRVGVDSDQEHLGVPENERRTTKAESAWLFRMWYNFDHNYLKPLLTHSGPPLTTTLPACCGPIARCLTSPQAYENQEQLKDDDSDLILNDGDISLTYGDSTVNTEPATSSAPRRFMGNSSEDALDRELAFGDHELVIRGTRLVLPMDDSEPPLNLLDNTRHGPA
Sequence of UniProt Q8IWA5 (Q8IWA5 whole entry, looked up): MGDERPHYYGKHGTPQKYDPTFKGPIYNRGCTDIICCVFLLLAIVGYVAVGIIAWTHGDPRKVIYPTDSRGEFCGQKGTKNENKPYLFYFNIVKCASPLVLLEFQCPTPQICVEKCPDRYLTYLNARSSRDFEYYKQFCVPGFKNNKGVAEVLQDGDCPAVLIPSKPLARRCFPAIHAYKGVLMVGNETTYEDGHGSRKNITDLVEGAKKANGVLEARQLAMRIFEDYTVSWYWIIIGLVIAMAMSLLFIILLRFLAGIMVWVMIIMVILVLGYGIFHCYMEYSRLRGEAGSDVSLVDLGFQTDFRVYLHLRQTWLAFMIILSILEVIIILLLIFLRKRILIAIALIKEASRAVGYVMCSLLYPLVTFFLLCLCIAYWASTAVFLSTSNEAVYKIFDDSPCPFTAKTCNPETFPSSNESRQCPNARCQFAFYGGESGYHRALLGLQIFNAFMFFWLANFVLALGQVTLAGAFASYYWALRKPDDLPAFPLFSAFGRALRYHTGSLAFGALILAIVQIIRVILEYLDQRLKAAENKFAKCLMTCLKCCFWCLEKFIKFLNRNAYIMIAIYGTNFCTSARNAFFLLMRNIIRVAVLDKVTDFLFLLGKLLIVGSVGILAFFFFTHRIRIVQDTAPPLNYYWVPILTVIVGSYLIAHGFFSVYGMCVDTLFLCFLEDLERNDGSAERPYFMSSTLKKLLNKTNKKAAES
Sequence of UniProt P08240 (P08240 whole entry, looked up): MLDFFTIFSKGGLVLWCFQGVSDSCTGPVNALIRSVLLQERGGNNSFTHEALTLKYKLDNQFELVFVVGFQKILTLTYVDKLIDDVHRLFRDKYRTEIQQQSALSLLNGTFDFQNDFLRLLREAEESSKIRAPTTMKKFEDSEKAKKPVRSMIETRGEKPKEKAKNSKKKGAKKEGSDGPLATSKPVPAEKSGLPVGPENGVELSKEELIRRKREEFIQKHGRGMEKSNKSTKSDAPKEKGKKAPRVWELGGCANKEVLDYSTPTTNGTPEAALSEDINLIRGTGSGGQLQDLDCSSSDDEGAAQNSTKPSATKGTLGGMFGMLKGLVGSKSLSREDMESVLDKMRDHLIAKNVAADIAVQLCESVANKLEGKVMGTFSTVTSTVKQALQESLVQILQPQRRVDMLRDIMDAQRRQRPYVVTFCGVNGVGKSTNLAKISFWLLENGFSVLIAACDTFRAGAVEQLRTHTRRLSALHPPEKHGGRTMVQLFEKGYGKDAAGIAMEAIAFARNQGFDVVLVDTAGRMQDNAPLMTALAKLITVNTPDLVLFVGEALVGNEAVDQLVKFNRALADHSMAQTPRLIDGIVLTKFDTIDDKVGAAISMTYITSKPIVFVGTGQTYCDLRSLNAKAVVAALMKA

Target	log2 fold change [1]	log2 fold change [2]	log2 fold change [3]	log2 fold change [4]	log2 fold change [5]	log2 fold change [6]	log2 fold change [7]	log2 fold change [8]	log2 fold change [9]	log2 fold change [10]	log2 fold change [11]	log2 fold change [12]	log2 fold change [13]	log2 fold change [14]	log2 fold change [15]	log2 fold change [16]	log2 fold change [17]	log2 fold change [18]	log2 fold change [19]	log2 fold change [20]
SPECC1 (UniProt Q5M775)	0.044	-0.002	0.022	0	0.056	0.02	-0.208	-0.023	0.026	0.012	0.01	-0.068	-0.035	-0.107	0.025	0.08	0.003	-0.25	0.048	-0.01
TEX264 (UniProt Q9Y6I9)	0.099	0.024	0.034	0.769 (active)	0.325	0	0.203	0.349	0.033	0	-0.011	-0.049	-0.022	0	0.19	-0.148	-0.035	-0.005	-0.155	0.091
SLC7A6OS (UniProt Q96CW6)	-0.015	0.018	0.035	-0.039	0.007	0.042	0.045	-0.025	-0.015	0.022	0.018	-0.027	0.046	0.134	-0.032	0.045	-0.019	0.273 (active)	0.014	-0.199
SPTBN1 (UniProt Q01082)	0.003	0.067	-0.065	0.011	0.03	0.046	0.021	-0.055	-0.067	-0.071	-0.079	-0.013	-0.033	0.08	0.043	-0.094	0.024	0.044	-0.012	-0.001
SNUPN (UniProt O95149)	-0.091	0.032	0.136	-0.019	0.069	0.037	-0.085	-0.053	0.024	-0.061	0.037	-0.039	-0.089	-0.026	-0.045	-0.034	0.037	0.07	-0.002	-0.184
SNX6 (UniProt Q9UNH7)	0.093	0.056	0.035	0.017	0.042	-0.057	-0.053	-0.159	0.053	-0.018	0.012	0.035	-0.233	-0.035	-0.249	-0.234	0.013	0.048	0.026	-0.013
SLC44A2 isoform 2 (UniProt Q8IWA5)	0.059	0.028	-0.059	-0.054	0.019	-0.096	0.073	-0.065	-0.105	0.01	0.092	0.055	0.034	-0.128	-0.006	0.296 (active)	-0.047	0.056	-0.078	0.034
SURF1 (UniProt Q15526)	0.021	-0.036	0.051	-0.026	-0.045	0.055	0.056	0.017	-0.141	0	0.021	-0.028	0.051	-0.04	0.036	-0.172	0.028	-0.044	0.022	0.098
TCERG1 (UniProt O14776)	0.072	0.154	0.152	-0.017	0.067	-0.022	0.015	0.027	-0.104	-0.029	-0.062	-0.073	-0.065	-0.035	-0.172	-0.086	-0.041	-0.039	-0.016	0.062
SUCLA2 (UniProt Q9P2R7)	0.024	0.016	0.072	-0.031	0.049	-0.018	0.037	-0.019	0.004	-0.01	0.02	-0.045	0.014	-0.021	-0.151	-0.107	-0.033	-0.034	-0.021	0.022
SLC9A6 isoform 2 (UniProt Q92581)	-0.024	0.014	0.053	0.026	-0.009	0.029	-0.04	-0.056	-0.013	0.031	0.052	0.024	0.005	-0.056	-0.02	0.038	0.042	0.083	0.021	0.023
THADA (UniProt Q6YHU6)	0.039	0.068	0.03	0.035	0.071	0.007	0.029	-0.002	-0.011	-0.006	0.007	-0.026	-0.062	0.053	-0.166	-0.225	-0.071	0.016	-0.05	-0.047
STK38 (UniProt Q15208)	0.039	0.138	0.029	-0.021	0.014	0.079	0.057	0.049	-0.025	-0.05	0.004	-0.073	-0.308 (active)	0.101	-0.085	-0.089	0.016	0.058	0.038	-0.026
SRPRA (UniProt P08240)	-0.01	0.061	0.073	0.007	0.054	-0.048	0.063	0.003	0.001	0.006	-0.024	0.015	-0.028	-0.002	-0.058	0.021	-0.006	-0.001	-0.033	0.269 (active)
TARS2 (UniProt Q9BW92)	0.042	-0.721 (active)	0.021	0.003	0.086	0.038	-0.03	0.003	0.001	-0.058	-0.076	-0.043	0.009	-0.029	-0.078	-0.219 (active)	0.069	-0.022	0.036	0.054
